Compound activity (PubChem BioAssay)
AmpC no deterg: inhibitors of E. coli AmpC beta-lactamase without detergent; P00811; AmpC nitrocefin hydrolysis, absorbance 480 nm, 0.0001% Triton; Potency, µM (highest dose often 57.1 µM), inactives show top-dose activity change, negative = inhibition, actives largely listed as inhibitors; 330,000 tested, 0.52% active;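 also: plate controls were no compound for no effect and no enzyme for full effect; nearly all actives have a fitted effect of over 20% in size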
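20 mM phosphate pH 7.0 + 0.01% (detergent screen) or 0.0001% Triton X-100; 5.3 nM AmpC reagent; cpd preinc 15 min RT; nitrocefin (800 uM stock) to start; A480 q20 s × 4 min; Activity was normalised to no-enzyme and no-compound control wells.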
Giardia FBPA inh-1: blocks Giardia fructose-bisphosphate aldolase activity; A8B2U2; purified Giardia FBPA; Potency, µM (titrated, usually from 59.6 µM), without a hit: top-dose activity, negative = inhibition, most hits filed as inhibitors; 290,000 tested, 0.71% active; AID 2451; also: nearly all actives have a fitted effect of over 55% in size
Target sequence (A8B2U2 whole entry, looked up): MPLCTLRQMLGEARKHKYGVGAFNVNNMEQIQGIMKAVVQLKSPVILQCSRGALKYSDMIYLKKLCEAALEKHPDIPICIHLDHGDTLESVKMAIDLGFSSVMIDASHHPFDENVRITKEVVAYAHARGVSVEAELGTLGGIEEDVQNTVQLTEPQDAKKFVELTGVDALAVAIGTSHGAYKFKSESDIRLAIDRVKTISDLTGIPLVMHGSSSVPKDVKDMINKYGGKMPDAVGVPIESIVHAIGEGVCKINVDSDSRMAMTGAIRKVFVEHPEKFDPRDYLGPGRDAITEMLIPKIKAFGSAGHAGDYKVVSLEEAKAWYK
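Giardia FBPA (40 nM reagent) was preincubated 10 min at RT with compound (up to 57.5 uM final), then substrate plus GAPDH/TPI/NAD/arsenate coupling system with diaphorase/resazurin was added; resorufin fluorescence (525/598 nm) was read after 20 min.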
AmpC detergent: inhibitors of E. coli AmpC beta-lactamase with detergent; 370,000 tested, 0.041% active; AmpC hydrolysis of nitrocefin, absorbance 480 nm, 0.01% Triton; P00811; Potency, µM (series often up to 114 µM), for the others: at the top dose activity change, negative = inhibition, hits mostly inhibitors;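 also: 0% = no-compound wells and -100% = no-enzyme wells; nearly all actives have a fitted effect of over 25% in size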
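AmpC (5.3 nM in the dispensed reagent) in 20 mM phosphate pH 7.0 with 0.01% (detergent screen) or 0.0001% Triton X-100 was preincubated with compounds for 15 min at room temperature. Nitrocefin was then added from an 800 uM solution, and hydrolysis was followed at 480 nm.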
AMA1 RON2 block: inhibitors of Plasmodium falciparum AMA1-RON2 interaction | AlphaScreen AMA1-biotinylated RON2 peptide binding | Potency, µM (doses to about 58.2 µM), inactives show at the highest dose activity change, negative = inhibition, hits mostly inhibitors | 360,000 tested, 0.2% active;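 also: 0% = vehicle wells and -100% = peptide control; nearly all actives have a fitted effect of over 45% in size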
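AMA1 (3D7) with his tag at 25 nM final met compounds first, then biotinylated RON2 peptide at 25 nM; detection used donor plus acceptor beads, 10 µg/mL apiece, read by AlphaScreen after 30 min at room temperature.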
Giardia growth: blocks growth of Giardia lamblia trophozoites | shares compounds with Giardia FBPA inh-1 | Giardia lamblia trophozoite growth inhibition | Potency, µM (doses to about 57.5 µM), without a hit: at the highest dose activity change, negative = inhibition, most hits filed as inhibitors | 1,500 tested, 5% active | AID 2785;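 also: trophozoites exposed to compound for 48 h at 37 °C; nearly all actives have a fitted effect of over 70% in size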
Mammal cell tox: toxic to mammalian cells in Giardia aldolase counter-screen. shares compounds with Giardia FBPA inh-1. Potency, µM (doses to about 57.5 µM), inactives show at the highest dose viability change, negative = toxicity, usual class: inhibitors. mammalian cell viability counter-screen, qHTS. 1,500 tested, 4% active;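 also: Chinese hamster ovary cells used as mammalian cytotoxicity surrogate; viability measured as cellular ATP by luminescence; compound exposure lasted 48 h before reading; nearly all actives have a fitted effect of over 60% in size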
Giardia FBPA inh-2: confirmation of Giardia fructose-bisphosphate aldolase inhibitors; 1,500 tested, 5% active; shares compounds with Giardia FBPA inh-1; Potency, µM (highest dose often 57.5 µM), without a hit: at the top dose activity change, negative = inhibition, hits mostly inhibitors; purified Giardia aldolase enzyme activity, qHTS; also: nearly all actives have a fitted effect of over 45% in size
Rabbit aldolase: blocks rabbit muscle aldolase in Giardia aldolase selectivity test; shares compounds with Giardia FBPA inh-1; Potency, µM (titrated, usually from 57.5 µM), for the others: at the top dose activity, negative = inhibition, hits mostly inhibitors; Rabbit muscle FBPA enzyme inhibition, selectivity counter-screen; 1,500 tested, 4% active; also: nearly all actives have a fitted effect of over 60% in size
GAPDH coupling: counter-screen for Giardia aldolase inhibitors: GAPDH coupling enzyme; shares compounds with Giardia FBPA inh-1; GAPDH coupling enzyme counterscreen, biochemical, qHTS; Potency, µM (doses to about 57.5 µM), inactives show top-dose activity change, negative = inhibition, actives largely listed as inhibitors; 1,500 tested, 6% active; also: nearly all actives have a fitted effect of over 55% in size
* marks the source's active call; other numbers are inactive results; u = inconclusive; x = no result shown; [ ] = dose if it differs, or a comment. Most compounds without a hit are left out; they make up all but 1.1% or so of the library. Calls follow the shape of the dose curve; as a rule, active = well fitted curve in the direction sought with a large enough effect; inconclusive = small, poorly fitted or top-dose-only effect, or another doubt; inactive = no such curve, though single readings can be large; an effect the other way counts as inactive or inconclusive. Unless noted, % is scaled to controls: 0 for no effect and ±100 for the full control effect; potency is read from the fitted curve at half-maximal effect.

SMILES | AmpC no deterg | Giardia FBPA inh-1 | AmpC detergent | AMA1 RON2 block | Giardia growth | Mammal cell tox | Giardia FBPA inh-2 | Rabbit aldolase | GAPDH coupling
Cc1ccc(NC(=O)CN2CCC(NC(=O)c3ccccc3F)CC2)cc1C | 28% | 18µM* | u | 16% | u | -2% | 0% | 1% | 7%
CCN(CCNCC(O)COc1ccccc1C(C)C)c1cccc(C)c1 (centres undefined) | 1% | 22µM* | 1% | u | 12% | -26% | -5% | 0% | -16%
O=C(N/N=C/c1ccccn1)c1ccco1 | -15% | 20µM* | -8% | 50% | -13% | -1% | -2% | -3% | -5%
CCC(C(=O)OCc1cc(=O)n2nc(C)sc2n1)c1ccccc1 (centres undefined) | x | x | -5% | x | x | x | x | x | x
COc1ccc(C)cc1-n1nc2ccccc2n1 | -4% | 8% | 1% | 0% | x | x | x | x | x
CC1(C(=O)NS(=O)(=O)C2CC2)CCCN(C(=O)c2ccccc2OC(F)(F)F)C1 (centres undefined) | x | x | x | -9% | x | x | x | x | x
C/C(=N\NC(=O)c1cc2ccccc2cc1O)c1ccccn1 | -52% | x | -2% | 60% | x | x | x | x | x
CC(C)C(=O)Nc1ncc(Cc2ccccc2Cl)s1 | -13% | -1% | 6% | 3% | x | x | x | x | x
Cc1ccc(S(=O)(=O)NCc2ccccc2)cc1C(=O)NC(C)c1ccc(S(N)(=O)=O)cc1 (centres undefined) | -9% | x | u | 5% | x | x | x | x | x
COc1ccc(C)cc1-n1[nH]nnc1=S | -34% | 14µM* | 0% | -12% | -47% | 16% | 3% | 7% | 13%
CC(C)(S)[C@H](N)C(=O)O | x | -11% | x | x | x | x | x | x | x
COc1cc(NC(=O)CC(C)n2nc(C)cc2C)cc(OC)c1 (centres undefined) | x | x | 19% | x | x | x | x | x | x
COc1ccc(NC(=S)NCCCN2CCCC2)cc1Cl | -21% | 8.9µM* | 2% | -1% | u | 32µM* | u | 2% | u
CCCCC(=O)N/N=C/c1c(O)n(-c2cccc3ccccc23)c(=O)[nH]c1=O | -27% | 16µM* | 6% | 54% | 90% | 6% | 9% | -9% | 2%
CC(=O)C(C(C)=O)c1c(Cl)c(O)c(O)c2c(C(=O)c3ccccc3)coc12 | -34% | 18µM* | -15% | 64% | -12% | -16% | u | -24% | -12%
CC(C)CC(=O)N1CCC(N(CCc2ccccc2)Cc2ccccc2)CC1 | 151% | 25µM* | 6% | -29% | -12% | -8% | 0% | 0% | 6%
O=C(N/N=C/c1cc(Br)c(O)c(Br)c1O)c1ccc2c(c1)OCCO2 | -24% | -19% | -1% | -4% | x | x | x | x | x
O=C(c1ccco1)N1CCN(Cc2cccc3ccccc23)CC1 | 28% | 16µM* | -10% | -14% | u | -3% | 4% | 7% | 8%
N#Cc1ccccc1 | 1% | x | -2% | -1% | x | x | x | x | x
CC1CN(C(=S)NC(=O)c2ccccc2)CC(C)O1 (centres undefined) | -10% | x | -2% | 110% | x | x | x | x | x
N#C/C(=C(/O)COC(=O)CSc1ccc(Cl)cc1)c1nc2ccccc2[nH]1 | -52% | -5% | -3% | 50% | x | x | x | x | x
